Assay results taken from PubChem BioAssay (NCI).
Compounds without any hit were thinned out: in the full panel of roughly 79,000, 15% have a hit. Active and inactive are the calls of the source. No stated cut-off is given here; in the data, active means growth inhibition above about 70%; inactive means the rest.

Key:
[1] = NCI Yeast Anticancer Drug Screen. Data for the wt1 strain (AID 149);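 further: 0% = growth of vehicle-treated wt1 cultures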; details: S. cerevisiae wt1 strain (SPY 50644) growth inhibition, stronger effect = higher value
Method in brief: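 Each compound is tested on wt1 yeast and the loss of growth versus vehicle gives the inhibition value.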

[2] = NCI Yeast Anticancer Drug Screen. Data for the rad50EPP+ strain (AID 151);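 further: 0% = growth of vehicle-treated control cultures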; details: S. cerevisiae rad50 mutant strain, stronger effect = higher value
Method in brief: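 Measured: growth inhibition of rad50EPP+ yeast. Reference: vehicle-treated controls. Screen uses strains with defined genetic alterations in DNA damage repair or cell cycle control.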

[3] = NCI Yeast Anticancer Drug Screen. Data for the mgt1 strain (AID 153); details: S. cerevisiae mgt1 mutant growth inhibition, stronger effect = higher value
Method in brief: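 Compounds were applied to mgt1 mutant yeast, and growth was then compared against vehicle-treated control cultures to give percent inhibition.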

[4] = NCI Yeast Anticancer Drug Screen. Data for the rad50 strain (AID 155);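 further: 0% = growth of vehicle-only cultures of the same strain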; details: S. cerevisiae rad50 strain growth inhibition, stronger effect = higher value
Method in brief: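 Vehicle-treated cultures provide the reference for the growth inhibition reported for compound-exposed, repair-deficient yeast.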

[5] = NCI Yeast Anticancer Drug Screen. Data for the mec2-1 strain (AID 157); details: S. cerevisiae mec2-1 strain, stronger effect = higher value
Method in brief: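 Compounds were applied to mec2-1 yeast cells. Their growth was then compared with that of vehicle-treated cultures to give growth inhibition.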

[6] = NCI Yeast Anticancer Drug Screen. Data for the rad14 strain (AID 159);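 further: 0% = growth of vehicle-treated control cultures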; details: S. cerevisiae rad14 strain growth inhibition, stronger effect = higher value
Method in brief: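 Inhibition of growth is reported for a repair-deficient yeast mutant following compound treatment, calculated relative to cultures that received vehicle.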

[7] = NCI Yeast Anticancer Drug Screen. Data for the sgs1 mgt1 strain (AID 161);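 further: 0% = growth of cultures given vehicle only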; details: S. cerevisiae sgs1 mgt1 strain, stronger effect = higher value
Method in brief: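 Compounds are added to genetically altered yeast, and growth is compared with cultures given vehicle alone to give percent inhibition.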

[8] = NCI Yeast Anticancer Drug Screen. Data for the CLN2oe strain (AID 163);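 further: 0% = growth of vehicle-only control cultures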; details: S. cerevisiae CLN2oe strain, stronger effect = higher value
Method in brief: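 Cells of an engineered yeast line with disturbed cell-cycle regulation are treated with compound. Inhibition of growth is then calculated relative to the vehicle-treated reference.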

[9] = NCI Yeast Anticancer Drug Screen. Data for the cln2 rad14 strain (AID 165);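 further: 0% = growth equal to vehicle treated cultures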; details: S. cerevisiae cln2 rad14 strain, stronger effect = higher value
Method in brief: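 Strain: cln2 rad14 yeast, altered in cell cycle control and DNA damage repair. Read-out: growth inhibition vs vehicle.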

[10] = NCI Yeast Anticancer Drug Screen. Data for the bub3 strain (AID 167); details: S. cerevisiae bub3 mutant strain, stronger effect = higher value
Method in brief: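 Mutant yeast screening strain plus compound; vehicle-treated cultures serve as the 0% inhibition reference.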

[11] = NCI Yeast Anticancer Drug Screen. Data for the wt2 strain (AID 169); details: S. cerevisiae wt2 strain growth inhibition, stronger effect = higher value
Method in brief: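 Growth of compound-treated yeast is measured and expressed as inhibition relative to vehicle-only controls.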

[12] = NCI Yeast Anticancer Drug Screen. Data for the mlh1 strain (AID 171);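 further: 0% = growth of vehicle-treated control cultures of the same strain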; details: S. cerevisiae mlh1 strain growth inhibition, stronger effect = higher value
Method in brief: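 Test agents were incubated with yeast bearing a defined DNA damage repair or cell cycle control alteration; values are growth inhibition normalised to vehicle-treated cultures.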

[13] = NCI Yeast Anticancer Drug Screen. Data for the sgs1 strain (AID 173);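 further: 0% = growth of vehicle-only control cultures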; details: S. cerevisiae sgs1 mutant, stronger effect = higher value
Method in brief: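 Strain with an altered DNA repair or cell cycle pathway exposed to compound. Growth then measured. Value = inhibition versus vehicle control.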

[14] = NCI Yeast Anticancer Drug Screen. Data for the mlh1 rad18 strain (AID 175); details: S. cerevisiae mlh1 rad18 strain growth inhibition, stronger effect = higher value
Method in brief: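 A repair-deficient yeast strain is exposed to test compound, and growth is scored relative to vehicle-treated controls.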

[15] = NCI Yeast Anticancer Drug Screen. Data for the rad18 strain (AID 177); details: S. cerevisiae rad18 mutant growth inhibition, stronger effect = higher value
Method in brief: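 DNA-repair-defective yeast; compound treatment; growth inhibition scored against vehicle.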

[16] = NCI Yeast Anticancer Drug Screen. Data for the rad52 strain (AID 147);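 further: 0% = growth of vehicle-treated control cultures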; details: S. cerevisiae rad52 mutant growth inhibition, stronger effect = higher value
Method in brief: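 Growth of repair-deficient yeast cells was compared between compound-treated and vehicle-treated cultures to give percent inhibition.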

[17] = at 5.0 µM (retest, dose inferred, filed as 0.5)
[18] = at 50.0 µM (retest, dose inferred, filed as 5.0)

Measured: growth inhibition

O=C1Nc2ccccc2/C1=C/COc1ccccc1
inactive: [1]; at 1.2 µM -1% | [1]; at 3.7 µM -1% | [1]; at 11.0 µM 9% | [1]; at 33.0 µM 62% | [2]; at 1.2 µM 21% | [2]; at 3.7 µM 58% | [3]; at 1.2 µM -1% | [3]; at 3.7 µM 1% | [3]; at 11.0 µM 19% | [4]; at 1.2 µM 2% | [4]; at 3.7 µM 4% | [4]; [17] 28% | [4]; at 11.0 µM 20% | [5]; at 1.2 µM -2% | [5]; at 3.7 µM 6% | [5]; [17] 13% | [5]; at 11.0 µM 23% | [6]; at 1.2 µM 0% | [6]; at 3.7 µM 5% | [6]; at 11.0 µM 20% | [7]; [17] 26% | [8]; at 1.2 µM 0% | [8]; at 3.7 µM 2% | [8]; at 11.0 µM 15% | [8]; at 33.0 µM 39% | [9]; [17] 7% | [10]; at 1.2 µM -3% | [10]; at 3.7 µM 0% | [10]; [17] 2% | [10]; at 11.0 µM 13% | [11]; at 1.2 µM -2% | [11]; at 3.7 µM 1% | [11]; at 11.0 µM 15% | [12]; at 1.2 µM -4% | [12]; at 3.7 µM -1% | [12]; at 11.0 µM 17% | [13]; at 1.2 µM 1% | [13]; at 3.7 µM 11% | [13]; at 11.0 µM 45% | [14]; [17] 20% | [15]; at 1.2 µM 0% | [15]; at 3.7 µM 4% | [15]; at 11.0 µM 16%
active: [1]; at 100.0 µM 97% | [2]; at 11.0 µM 92% | [2]; at 33.0 µM 97% | [2]; at 100.0 µM 98% | [3]; at 33.0 µM 93% | [3]; at 100.0 µM 99% | [4]; at 33.0 µM 71% | [4]; [18] 99% | [4]; at 50.0 µM 99.5% | [4]; at 100.0 µM 98% | [5]; at 33.0 µM 97% | [5]; [18] 99% | [5]; at 50.0 µM 99.5% | [5]; at 100.0 µM 99% | [6]; at 33.0 µM 97% | [6]; at 100.0 µM 99% | [7]; [18] 99% | [7]; at 50.0 µM 99.6% | [8]; at 100.0 µM 98% | [9]; [18] 99% | [9]; at 50.0 µM 98.2% | [10]; at 33.0 µM 96% | [10]; [18] 99% | [10]; at 50.0 µM 99.8% | [10]; at 100.0 µM 98% | [11]; at 33.0 µM 88% | [11]; at 100.0 µM 99% | [12]; at 33.0 µM 89% | [12]; at 100.0 µM 99% | [13]; at 33.0 µM 98% | [13]; at 100.0 µM 99% | [14]; [18] 99% | [14]; at 50.0 µM 99.5% | [15]; at 33.0 µM 81% | [15]; at 100.0 µM 98%

CN(Cc1cnc2nc(N)nc(N)c2n1)c1ccc(C(=O)N[C@@H](CCC(=O)O)C(=O)O)cc1
active: [16]; at 100.0 µM 85% | [4]; [18] 82% | [4]; at 50.0 µM 88.6% | [4]; at 100.0 µM 85% | [5]; at 33.0 µM 88% | [5]; [18] 94% | [5]; at 50.0 µM 97.9% | [5]; at 100.0 µM 96% | [6]; at 100.0 µM 72% | [7]; at 50.0 µM 82.5% | [10]; at 50.0 µM 90.5% | [14]; at 50.0 µM 87.8% | [15]; at 100.0 µM 80%
inactive: [16]; at 1.2 µM -2% | [16]; at 3.7 µM -1% | [16]; at 11.0 µM 8% | [16]; at 33.0 µM 41% | [2]; at 1.2 µM -2% | [2]; at 3.7 µM -4% | [2]; at 11.0 µM -5% | [2]; at 33.0 µM 1% | [2]; at 100.0 µM 21% | [3]; at 1.2 µM -1% | [3]; at 3.7 µM -3% | [3]; at 11.0 µM -4% | [3]; at 33.0 µM 1% | [3]; at 100.0 µM 28% | [4]; at 1.2 µM -2% | [4]; at 3.7 µM 1% | [4]; [17] -2% | [4]; at 11.0 µM 6% | [4]; at 33.0 µM 38% | [5]; at 1.2 µM 1% | [5]; at 3.7 µM 2% | [5]; [17] 14% | [5]; at 11.0 µM 17% | [6]; at 1.2 µM -1% | [6]; at 3.7 µM -5% | [6]; at 11.0 µM -7% | [6]; at 33.0 µM 14% | [7]; [17] -3% | [7]; [18] 64% | [8]; at 1.2 µM 0% | [8]; at 3.7 µM 0% | [8]; at 11.0 µM -7% | [8]; at 33.0 µM -16% | [8]; at 100.0 µM 20% | [9]; [17] -1% | [9]; [18] 22% | [9]; at 50.0 µM -6.4% | [10]; at 1.2 µM 2% | [10]; at 3.7 µM -1% | [10]; [17] -7% | [10]; at 11.0 µM -7% | [10]; at 33.0 µM -4% | [10]; [18] 63% | [10]; at 100.0 µM 40% | [11]; at 1.2 µM -3% | [11]; at 3.7 µM -4% | [11]; at 11.0 µM -4% | [11]; at 33.0 µM 12% | [11]; at 100.0 µM 47% | [12]; at 1.2 µM -1% | [12]; at 3.7 µM -4% | [12]; at 11.0 µM -5% | [12]; at 33.0 µM 7% | [12]; at 100.0 µM 35% | [14]; [17] -2% | [14]; [18] 58% | [15]; at 1.2 µM -2% | [15]; at 3.7 µM 0% | [15]; at 11.0 µM 4% | [15]; at 33.0 µM 30%
